# Reference: PubChem BioAssay (NCATS)
# The source made the active and inactive calls. Calls come from the whole dose curve; as a rule, active = well fitted activation curve with a large enough effect; inconclusive = small, poorly fitted or top-dose-only effect; inactive = flat fitted curve, though single readings scatter.
# Target: Peroxisome proliferator-activated receptor alpha (Homo sapiens) (UniProt Q07869)
# Assay: qHTS assay for small molecule agonists of the peroxisome proliferator-activated receptor alpha (PPARalpha) signaling pathway (AID 651778); note: % of control where 0% means no effect
# Settings: PathHunter PPARalpha complementation, chemiluminescence, 6 h; max response: hits give high values
# Source text: National Center for Advancing Translational Sciences [NCATS]
# NIH Chemical Genomics Center [NCGC]
# U.S. Environmental Protection Agency [EPA]
# National Institutes of Environmental Health Sciences [NIEHS]
# National Toxicology Program [NTP]
# The Peroxisome proliferator-activated receptors (PPARs) are lipid-activated transcription factors of the nuclear receptor superfamily with three distinct subtypes (alpha, garmma and beta/delta). All these subtypes heterodimerize with retinoid X receptor and have different physiological functions. PPARalpha is highly expressed in tissues with high rates of mitochondrial fatty acid oxidation, such as liver, heart, muscle, kidney and cells of the arterial wall. PPARalpha is a major regulator of lipid metabolism and energy homeostasis.
# A cell based assay was used to identify activators of PPARalpha. The assay detects binding of a ligand to PPARalpha leading to its activation, translocation and complementation thus forming a functional enzyme capable of hydrolyzing the substrate molecule and generating chemiluminescent signal.
# 2,000 cells in 6 uL/well were dispensed into white wall/solid bottom 1536-well plates using a Multidrop Combi (Thermo Scientific) dispenser. After incubation 37 C and 5% CO2 overnight, 23 nL compound or DMSO only were transferred by a pin tool. The plates were incubated for 6 hr at 37 C and 5% CO2. 3 ul PathHunter detection reagent (Discoverx) was then added to each well and following 60 min incubation at room temperature, chemiluminescence was quantified on a ViewLux CCD-based plate reader.
# Sequence of Peroxisome proliferator-activated receptor alpha (Homo sapiens) (Q07869 whole entry, looked up): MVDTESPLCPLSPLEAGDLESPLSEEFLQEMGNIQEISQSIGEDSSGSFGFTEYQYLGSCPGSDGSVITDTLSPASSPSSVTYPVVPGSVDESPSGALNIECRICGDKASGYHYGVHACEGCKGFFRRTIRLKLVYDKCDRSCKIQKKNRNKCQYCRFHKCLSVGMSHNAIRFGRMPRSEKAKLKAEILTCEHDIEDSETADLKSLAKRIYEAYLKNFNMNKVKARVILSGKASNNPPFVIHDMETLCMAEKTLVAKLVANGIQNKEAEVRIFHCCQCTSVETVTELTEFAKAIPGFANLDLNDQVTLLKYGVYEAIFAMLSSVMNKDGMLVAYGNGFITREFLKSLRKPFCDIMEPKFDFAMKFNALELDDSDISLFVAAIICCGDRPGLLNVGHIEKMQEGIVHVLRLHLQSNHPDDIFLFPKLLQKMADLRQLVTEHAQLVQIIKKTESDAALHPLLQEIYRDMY
row,Structure (SMILES),max response
1,C/C=C/C=C/CCCCCCCO,0.881% (inactive)
2,CC(C)(C)c1n[nH]c(=O)n(N)c1=O,0.89% (inactive)
3,CCCCCCCCCCCCCCCCCC#N,3.6% (inactive)
4,CCCCCCCCCCCCCCCCCC(N)=O,-0.969% (inactive)
5,CCCCOCCOCCOCCO,-1.01% (inactive)
6,CC(C)(C)c1ccc(C(=O)O)cc1,-0.433% (inactive)
7,S=C([S-])NCCNC(=S)[S-].S=C([S-])NCCNC(=S)[S-].[Mn+2].[Zn+2],-4.1% (inactive)
8,CCCCCC1CCC(=O)O1 (stereo not given),-1.42% (inactive)
9,c1ccc2c(c1)Cc1ccccc1-2,-0.262% (inactive)
10,CCCCCCC(C)(C)S,-1.64% (inactive)
11,OCCC(F)(F)C(F)(F)C(F)(F)C(F)(F)C(F)(F)C(F)(F)C(F)(F)C(F)(F)F,0.874% (inactive)
12,O=c1n(CCO)c(=O)n(CCO)c(=O)n1CCO,0.0492% (inactive)
13,NCCCCCCCCCCC(=O)O,-1.64% (inactive)
14,CS/C(=N\O)C(=O)N(C)C,-1.04% (inactive)
15,CC(C)OB(OC(C)C)OC(C)C,-0.0686% (inactive)
16,CCCCC(CC)C(=O)OCCOCCOCCOC(=O)C(CC)CCCC (stereo not given),0.387% (inactive)
17,CN(C)CCOCCN(C)C,-0.21% (inactive)
18,COC(=O)c1c(Cl)nn(C)c1S(=O)(=O)NC(=O)Nc1nc(OC)cc(OC)n1,0.0687% (inactive)
19,Cc1ccc(S(=O)(=O)N=C=O)cc1,-0.858% (inactive)
20,CCN(Cc1c(F)cccc1Cl)c1c([N+](=O)[O-])cc(C(F)(F)F)cc1[N+](=O)[O-],-0.89% (inactive)

row,Structure (SMILES),max response
1,O=[N+]([O-])C(CO)(CO)CO,-3.92% (inactive)
2,CC1(C)C(=O)NC(=O)N1CO,-1.57% (inactive)
3,CCCCC(CC)COP(=O)(O)OCC(CC)CCCC (stereo not given),10.3% (inactive)
4,CCCC[O][Al]([O]CCCC)[O]CCCC,-1.21% (inactive)
5,C[Si](Cl)(Cl)[Si](C)(Cl)Cl,-2.05% (inactive)
6,CCCCCCCCCc1ccccc1,-0.702% (inactive)
7,c1ccc(OCCOc2ccccc2)cc1,0.31% (inactive)
8,CC1(C)[C@@H]([C@@H](Br)C(Br)(Br)Br)[C@H]1C(=O)O[C@H](C#N)c1cccc(Oc2ccccc2)c1,-5.06% (inactive)
9,CN(C)c1nc(=O)n(C2CCC(O)CC2)c(=O)n1C (stereo not given),-3.35% (inactive)
10,NN(c1ccccc1)c1ccccc1,-1.16% (inactive)
11,C=CCCCCCCCCCCCC,-1.61% (inactive)
12,O=C=NCCCCCCN=C=O,-1.66% (inactive)
13,C1CCC2(CCCCO2)OC1,0.092% (inactive)
14,CCCCC(CC)COC(=O)c1ccc(C(=O)OCC(CC)CCCC)cc1 (stereo not given),-1.72% (inactive)
15,O=C(Cl)c1ccc(C(=O)Cl)cc1,-0.543% (inactive)
16,O=C(c1ccccc1)c1ccc(O)c(O)c1O,-4.07% (inactive)
17,CCC(=O)C1C(=O)CC(C(=O)O)CC1=O (stereo not given),1.2% (inactive)
18,CCCCCCCC/C=C\CCCCCCCCO,8.71% (inactive)
19,O=C(O)C1(C(=O)Nc2ccc(Cl)cc2Cl)CC1,0.116% (inactive)
20,CO[Si](CCCNCCN)(OC)OC,0.748% (inactive)
